Rows were chosen to be rich in hits. Some 3.5% of all compounds tested hit in one or more screens of this group.
FBW7 act: FBW7 E3 ligase activators, primary screen, biochemical, AlphaScreen, human; F-box/WD repeat-containing protein 7 (Homo sapiens), Q969H0; AlphaScreen FBW7–phospho-cyclin E peptide binding, activator screen; normalized activity (activation), % at 26.1 µM; actives 0.13% (n = 650,000); AID 1259310, 2017; in the data active means normalized activity above about 1.9%;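 further: purified mutant Fbw7 with reduced substrate affinity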
TEAD-YAP block: TEAD-YAP interaction inhibition, primary screen, TEAD-YAP interaction inhibitor project, luminescence, HEK-TIYL cells; AID 1259422, 2018; TEAD-Gal4/YAP UAS-luciferase luminescence; inhibition, % at 9.12 µM; actives 1.4% (n = 640,000); in the data active means inhibition above about 32%;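 further: 0% = median of test compound wells and 100% = reference inhibitor wells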
GPR151 activ: activators of human GPR151, primary screen, cell-based, PathHunter beta-arrestin, luminescence. activation, % at 11.2 µM. PathHunter beta-arrestin GPR151 cells. G-protein coupled receptor 151 (Homo sapiens), Q8TDV0. actives 1% (n = 650,000); in the data active means activation above about 4.9%;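 further: 0% = median of compound wells and 100% = cells with positive control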
MITF inh: MITF inhibitors, primary screen, biochemical, AlphaScreen, human; AlphaScreen MITF homodimerization, bead proximity signal; inhibition, % at 2.6 µM; actives 0.91% (n = 650,000); AID 1259374, 2018; in the data active means inhibition above about 50%;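 further: 0% = vehicle wells with protein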
Target sequence (O75030 whole entry, looked up): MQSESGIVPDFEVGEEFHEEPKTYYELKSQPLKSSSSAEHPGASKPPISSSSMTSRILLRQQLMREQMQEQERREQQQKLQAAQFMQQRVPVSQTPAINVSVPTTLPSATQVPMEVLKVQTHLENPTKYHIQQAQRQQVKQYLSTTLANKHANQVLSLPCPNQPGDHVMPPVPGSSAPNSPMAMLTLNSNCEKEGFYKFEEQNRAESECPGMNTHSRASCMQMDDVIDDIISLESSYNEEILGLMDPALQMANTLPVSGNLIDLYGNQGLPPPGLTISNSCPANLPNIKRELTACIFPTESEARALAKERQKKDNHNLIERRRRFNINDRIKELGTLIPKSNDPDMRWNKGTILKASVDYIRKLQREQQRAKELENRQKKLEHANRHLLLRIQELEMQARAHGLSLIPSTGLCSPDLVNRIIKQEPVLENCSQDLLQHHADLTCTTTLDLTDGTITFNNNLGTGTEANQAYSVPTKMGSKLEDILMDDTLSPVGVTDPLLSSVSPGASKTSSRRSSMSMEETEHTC
MITF confirm: MITF inhibitors, retest of hits, confirmation, biochemical, AlphaScreen, triplicate; shares compounds with MITF inh; AlphaScreen MITF homodimerization, biotin/His-MITF beads; inhibition, % at 2.6 µM; actives 16% (n = 4,700);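 active means inhibition above a cutoff derived from the DMSO control wells, cut at about 28% in these data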;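 further: 0% = MITF dimer wells with DMSO only; inhibitors lower the bead chemiluminescence by keeping MITF from dimerizing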
AlphaScreen intf2: AlphaScreen optical interference compounds, counter-screen for MITF inhibitor project, biochemical, triplicate; shares compounds with MITF inh; LysRS AlphaScreen counterscreen, signal interference; inhibition, % at 2.6 µM; actives 7.6% (n = 4,700);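 active means inhibition above a cutoff derived from the DMSO control wells, cut at about 30% in these data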
* = called active by the depositor; x = no result given.

SMILES	FBW7 act	TEAD-YAP block	GPR151 activ	MITF inh	MITF confirm	AlphaScreen intf2
Cn1c(=O)c(=O)n(C)c2cc(S(=O)(=O)NCC3CCCO3)ccc21 (stereo not given)	-0.1	13.4	0.1	6.0	x	x
CCC(C)NCCOc1ccccc1F (stereo not given)	0.0	-6.9	-0.3	52.9*	-11.6	0.6
CC1(C)C(=O)NCCN1C(=O)C1CCN(S(=O)(=O)c2ccc(F)cc2)CC1	0.2	-0.2	-0.8	68.5*	-7.7	-5.1
COc1cccc(NC(=O)C2C3C=CC4(O3)C2C(=O)N(Cc2ccc(F)cc2)C4C(=O)NC2CCCCC2)c1 (stereo not given)	0.0	-6.8	1.8	-3.7	x	x
CC(=O)c1c2c(n3cc4ccccc4cc13)C(=O)c1ccccc1C2=O	0.0	-2.7	-1.1	11.5	x	x
COC(=O)c1ccc2c(=O)n3nc(NCCc4ccccc4)sc3nc2c1	-0.1	-5.6	-0.5	-10.0	x	x
Fc1ccc(CN2CCN(Cc3ccc4c(c3)OCO4)CC2)c(F)c1	0.1	0.4	-0.6	60.9*	0.1	5.7
CC(NCCN1CCOCC1)C(=O)Nc1ccccc1 (stereo not given)	0.3	-13.8	-0.7	97.9*	16.2	16.9
COc1cccc(CN2CCN(Cc3cc(OC)ccc3OC)CC2)c1	0.0	7.6	0.7	75.0*	-4.4	0.7
CC1(C)CC(N2COc3c(cc(Cl)c4cccnc34)C2)CC(C)(C)N1	-0.3	40.3*	-1.0	52.0*	68.0*	99.9*
O=C(c1ccc([N+](=O)[O-])cc1)N1CCN(Cc2ccccc2Br)CC1	-0.2	1.3	0.1	57.8*	-11.9	-3.0
Cc1noc(C)c1S(=O)(=O)N1CCN(Cc2nc(C(C)(C)C)cs2)CC1	0.0	0.2	1.7	0.1	x	x
Cn1cc(-c2cnc3c(Nc4cccc(C(F)(F)F)c4)nccn23)cn1	0.2	-0.4	0.3	11.6	x	x
COc1ccc(OC)c(N(CC(=O)NC(C(C)C)C(C)C)S(C)(=O)=O)c1	-0.1	-3.9	0.1	-1.4	x	x
Cn1c(=O)n(Cc2ccccc2)c(=O)c2c1nc(NN)n2Cc1ccccc1	0.0	-11.7	1.2	-1.8	x	x
Cc1ccnc(Nc2ccc(NCCNC(=O)c3ccc(F)cc3)nn2)c1	-1.4	3.3	0.8	55.6*	60.8*	93.7*
Clc1cc2c(c3ncccc13)OCN(C1CCCC1)C2	-1.3	65.7*	-0.1	97.3*	99.1*	100.6*
CCOC(=O)C1=C(CN(Cc2ccco2)C2CCCCC2)NC(=O)NC1c1cccs1 (stereo not given)	0.1	0.8	-0.3	-3.0	x	x
CCOc1ccc(NC(=O)c2cc([N+](=O)[O-])ccc2N2CCOCC2)cc1	0.0	6.3	3.0	-4.7	x	x
CCOC(=O)c1c(C)n(C)c2ccc(OCC(O)CN3CCCCC3)cc12 (stereo not given)	0.1	0.8	1.9	53.7*	-6.5	0.8
COc1cc(OC)c(CN(CCO)CCO)cc1Br	-0.1	3.7	1.7	-19.8	x	x
O=C(NCCCn1ccnc1)NC(C(F)(F)F)C(F)(F)F	0.1	5.4	0.6	-0.1	x	x
CCN(CC)c1ccc(NC(=O)/C=C\c2ccccc2)cc1	-0.3	-27.2	-0.8	9.1	x	x
O=C(O)c1ccc(-n2cnnn2)cc1Cl	-0.1	5.7	1.6	9.5	x	x
Cc1ccc(C)c(NC(=O)CC(NCCN)C(=O)O)c1 (stereo not given)	-0.2	5.5	-0.4	80.5*	35.6*	58.4*
O=C(Nc1ccc(S(=O)(=O)Nc2nccs2)cc1)C(Cl)Cl	-0.1	3.0	1.1	4.4	x	x
C/C(=N\N=c1/sc2ccccc2n1C)c1ccc(N2CCOCC2)cc1	0.1	-8.3	2.7	-6.1	x	x
Cc1ccc(C)c(NCC(O)CN2c3ccccc3Sc3ccccc32)c1 (stereo not given)	-0.1	6.4	0.5	73.4*	1.1	2.9
c1ccc(Oc2cccc(OCCOCCn3cncn3)c2)cc1	-0.2	-10.3	-2.0	72.3*	-4.9	-9.4

Screening data: PubChem BioAssay, The Scripps Research Institute Molecular Screening Center
